High-throughput results as filed in PubChem.
An excerpt weighted towards active compounds, which were near 2.4% of everything screened.
Cruzain inh Det: blocks cruzain activity in presence of Triton detergent | AID 1478 | 0.43% of 200,000 active | Potency, µM, inactives show max response, negative = inhibition, hits mostly inhibitors | purified cruzain, Z-FR-AMC fluorescence, 0.01% Triton;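 also: plate controls were neutral wells for no effect and buffer without enzyme for full effect; nearly all actives have a fitted effect of over 40% in size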
Target sequence (P25779 123-467 limits assumed): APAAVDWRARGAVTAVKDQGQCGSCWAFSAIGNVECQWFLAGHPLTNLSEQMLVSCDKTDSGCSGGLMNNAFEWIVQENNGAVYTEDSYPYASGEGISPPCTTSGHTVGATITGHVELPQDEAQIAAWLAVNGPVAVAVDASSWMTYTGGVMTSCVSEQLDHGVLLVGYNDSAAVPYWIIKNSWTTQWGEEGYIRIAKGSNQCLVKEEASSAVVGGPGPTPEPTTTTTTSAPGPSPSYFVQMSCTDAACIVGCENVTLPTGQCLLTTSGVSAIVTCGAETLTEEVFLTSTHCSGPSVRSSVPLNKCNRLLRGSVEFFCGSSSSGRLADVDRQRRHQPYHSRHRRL
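Compounds were screened in titration against cruzain (1.5 nM) with 0.01% Triton X-100 to counter colloidal aggregation. Activity was the AMC fluorescence increase over 60 s after adding 2 uM Z-FR-AMC at pH 5.5.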
Cruzain noTriton: inhibitors of Trypanosoma cruzi cruzain without detergent; P25779; 2.3% of 200,000 active; Potency, µM, for the others: max response, negative = inhibition, most hits filed as inhibitors; purified cruzain, Z-FR-AMC fluorescence, no detergent;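 also: plate controls were enzyme without inhibitor for no effect and buffer without enzyme for full effect; nearly all actives have a fitted effect of over 40% in size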
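Purified cruzain at 1.5 nM, pre-incubated 15 min with compound at room temperature in 100 mM sodium acetate pH 5.5, 5 mM DTT, 0.00005% Triton X-100. Reaction started with 2 uM Z-FR-AMC; AMC fluorescence increase over 60 s gives rate.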
The depositor's hits bear a star; u = inconclusive. Calls follow the shape of the dose curve; as a rule, active = well fitted curve in the direction sought with a large enough effect; inconclusive = small, poorly fitted or top-dose-only effect, or another doubt; inactive = no such curve, though single readings can be large; an effect the other way counts as inactive or inconclusive. Potency is read from the fitted curve at half-maximal effect.

SMILES	Cruzain inh Det	Cruzain noTriton
O=C(Cc1ccccc1)Nc1ccccc1N1CCN(c2ccccc2)CC1	-3%	-22%
CCN(CC)c1ccc(NC(=O)c2cnn(-c3ccccc3)c2-n2cccc2)c(C)c1	1%	10%
Cc1cc(Nc2sc(C(=O)c3ccc(F)cc3)c(N)c2C(=O)Nc2ccc(F)cc2)ccc1Cl	-6%	u
O=C(Cn1c2ccccc2c(=O)c2cc([N+](=O)[O-])ccc21)Nc1ccccc1Cl	-26%	u
Cc1ccc(NC(=O)CSc2nn(-c3ccc(Cl)cc3)c(=S)s2)cc1S(=O)(=O)N(C)C	-2%	u
O=C(CSc1nc2c([nH]c3ccccc32)c(=O)n1-c1ccc(Cl)cc1)NCc1ccccc1	0%	5%
Cc1cc(C)cc(NC(=O)CCCn2c3ccccc3c(=O)c3ccccc32)c1	-3%	-22%
COc1ccc(S(=O)(=O)NCC(c2ccco2)S(=O)(=O)c2cccs2)cc1C (configuration not stated)	-4%	12%
Cc1nc(-c2ccc(C)c(S(=O)(=O)N3CCC(C(=O)NCc4ccc(Cl)cc4)CC3)c2)no1	2%	4%
COc1ccc(-c2cc(C(F)(F)F)nc(N3CCN(C)CC3)n2)cc1	0%	-3%
O=C(N/N=C\c1cn(-c2ccccc2)nc1-c1ccccc1)c1ccc2c(c1)OCO2	0%	20µM*
Cc1cc(/C=C(\C#N)C(=O)NCCc2c[nH]c3ccccc23)c(C)n1C	-8%	0%
CCc1cc2cc3c(cc2nc1SCC(=O)Nc1cc(C)on1)OCO3	-2%	25µM*
CCCN1CCN(CCCNC(=O)c2cnn(-c3ccc(F)cc3)c2-n2cccc2)CC1	0%	-14%
COc1ccc2nc(SCC(O)c3cccc(Br)c3)[nH]c2c1 (configuration not stated)	-14%	-3%
COc1ccc2cc3cc(C(=O)NCc4ccc5c(c4)OCO5)oc3nc2c1	-9%	-17%
COCCn1c(C)cc(C2=NNC(=Nc3ccccc3F)SC2)c1C	-4%	-23%
CCN(CC)C(=O)c1sc2nc(-c3cccs3)cc(-c3ccc(Cl)cc3)c2c1N	-2%	32µM*
Cc1noc(C)c1CSc1nc2ccccc2c(=O)n1-c1ccc(Cl)cc1	1%	20µM*
COc1ccc(OC)c(/C=N/NC(=O)CC2C(=O)NN=C2C)c1 (configuration not stated)	-28%	32µM*
Cc1ccc(-c2nnc3ccccc3c2C(=O)Nc2cccc(Cl)c2)cc1	0%	u
Nc1ccc(N=Nc2ccc(-c3ccc(O)cc3)cc2)c2ccc(S(=O)(=O)O)cc12	-14%	10%
Cc1cc2ccccc2n1-c1ccc(C(=O)N2CCC(C(=O)NCc3ccc(Cl)cc3)CC2)s1	0%	3%
O=C(O)c1sc2cc(C(F)(F)F)cnc2c1-c1ccccc1	u	16µM*
CCOC(=O)c1c(NC(=O)c2ccccc2Br)sc2c1CCc1ccccc1-2	-6%	16µM*
SMILES	Cruzain inh Det	Cruzain noTriton
O=C(CCN1CCN(c2ccccc2F)CC1)c1ccc(Br)cc1	14µM*	u
O=C(Cn1nc2c(cc1=O)CCCC2)NCc1ccccc1	-1%	8%
CC(=O)OCCCNc1cc(SCc2ccco2)c2nonc2c1[N+](=O)[O-]	-21%	-17%
CCN=C(NCC)SC1CC(=O)N(c2ccc(OC)cc2)C1=O (configuration not stated)	2%	1%
CCc1ccc(OCC(=O)NC(=S)Nc2ccc(C)cc2C)c(Br)c1	6%	13µM*
Cc1nc(NC2CCCCC2)c2nc(-c3ccccc3)n(C(C)CN(C)C)c2n1 (configuration not stated)	-5%	-4%
COc1cccc(-c2cc(C(F)(F)F)n3ncc(C(=O)OC(C)C)c3n2)c1	-3%	-14%
CCOc1c(Br)cc(/C=N\NC(=O)c2ccccc2)cc1OC	-5%	-4%
CCCOc1ccc(-c2nc(C#N)c(N3CCc4ccccc4C3)o2)cc1	25µM*	-92%
O=S(=O)(c1ccc(-c2csc(Nc3ccc(F)cc3)n2)cc1)N1CCCC1	-3%	u
CCC(C)(C)C(=O)Nc1ncc(S(=O)(=O)c2ccc([N+](=O)[O-])cc2)s1	-12%	-10%
Cc1ccc2oc(-c3cccc(NC(=S)NC(=O)/C=C/c4ccco4)c3)nc2c1	-7%	4µM*
COc1ccc2nc(/C=N/NC(=O)[C@H](C)NC(=O)OC(C)(C)C)ccc2c1	-24%	32µM*
Cc1cc(C)cc(N=Cc2[nH]c3ccc(Br)c(Cl)c3c2O)c1	-1%	4µM*
Clc1ccc(N/N=C/c2cccnc2)cc1	-10%	10%
O=C(Nc1ccccc1NC(=O)c1ccco1)c1ccco1	0%	6%
CCOC(=O)c1c(-c2ccc(OC)cc2)csc1NC(=O)CCN1C(=O)c2ccccc2C1=O	-3%	16µM*
COc1ccc(C2=CC(c3ccccc3Cl)n3nc(-c4ccc(C)cc4)nc3N2)cc1 (configuration not stated)	-5%	3.2µM*
O=c1c2ccccc2nc(SCc2nnc(-c3ccccc3Br)o2)n1-c1ccccc1	-1%	32µM*
O=C(CSc1nnnn1-c1ccc(Cl)cc1)NC(=O)Nc1ccc2c(c1)OCCO2	-2%	25µM*
CCCNC(=O)c1cc2c3ccccc3n(C)c2s1	-18%	-2%
c1csc(CNc2nc(-c3ccoc3)nc3ccccc23)c1	1%	u
Cc1ccc(CO/N=C\Cc2snc(Sc3ncc(C(F)(F)F)cc3Cl)c2C#N)cc1	-8%	4µM*
CCCCOc1ccc(CNC(=O)C2COc3ccc(OC)cc3C2)cc1 (configuration not stated)	0%	5%
Cc1c(C)c2c(cc(C)c3c(-c4ccccc4)coc32)oc1=O	0%	-23%
SMILES	Cruzain inh Det	Cruzain noTriton
Cc1ccc(S(=O)(=O)c2cnc(SCC(=O)Nc3ccc4c(c3)OCCO4)[nH]c2=O)cc1Cl	-18%	u
O=C(Nc1ccc(/C=C/c2nc3ccccc3o2)cc1)c1cccc(C(F)(F)F)c1	-6%	7.9µM*
CCOC(=O)C1CCCN(C(=O)c2ccc3c(c2)sc2nc(-c4cccc(OC)c4)cn23)C1 (configuration not stated)	-2%	9%
CCOC(=O)c1ccc(NC(=O)CSc2cc(=O)n(CC)c3ccccc23)cc1	0%	-6%
CN(Cc1ccccc1)c1ccc(-c2nc(-c3ccccn3)no2)cc1[N+](=O)[O-]	0%	12%
CC1CCc2cc(F)ccc2N1C(=O)CSc1nnc2c3cc(F)ccc3n(C)c2n1 (configuration not stated)	-6%	8%
COCCCn1c(SCC(=O)Nc2ccc(F)cc2)nc2c(sc3ccccc32)c1=O	2%	-3%
CNC(=O)c1cc2c(=O)n3cc(C)ccc3nc2n(C(C)C)c1=N	28µM*	u
COc1ccc(OC)c(S(=O)(=O)NCC(c2cccs2)S(=O)(=O)c2ccc(F)cc2)c1 (configuration not stated)	5%	32%
CCN(CC)CC#CCOC(=O)[C@@](O)(c1ccccc1)C1CCCCC1	-4%	1%
COC(=O)N/N=C/c1ccc(-c2cc(Cl)cc(Cl)c2)o1	-8%	-12%
Cc1cc2c(=O)c(C(=O)c3ccncc3)cn(CC(=O)Nc3cccc(C)c3C)c2cc1C	-1%	23%
Cc1ccc(C)c(CN2C(=O)c3ccccc3Sc3ccc(C(=O)NC4CCCC4)cc32)c1	1%	-5%
